# Screening results: PubChem BioAssay, several laboratories
# S1P3 antagonist: antagonists of human S1P3 receptor; AID 485; CHO S1P3 NFAT-BLA reporter, FRET fluorescence, antagonist mode; Q99500; 0.27% of 170,000 active; inhibition, % at 4.98 µM;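 active = inhibition above the plate cutoff, the mean inhibition of test wells on that plate plus 3 SD, cut at about 28% in these data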;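 also: cells challenged with S1P at its EC80 of 0.8 µM; blue over green emission ratio from cleaved BLA substrate after 4 h stimulation; 0% = S1P-stimulated wells and 100% = unstimulated DMSO-only wells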
# Target sequence (Q99500 whole entry, looked up): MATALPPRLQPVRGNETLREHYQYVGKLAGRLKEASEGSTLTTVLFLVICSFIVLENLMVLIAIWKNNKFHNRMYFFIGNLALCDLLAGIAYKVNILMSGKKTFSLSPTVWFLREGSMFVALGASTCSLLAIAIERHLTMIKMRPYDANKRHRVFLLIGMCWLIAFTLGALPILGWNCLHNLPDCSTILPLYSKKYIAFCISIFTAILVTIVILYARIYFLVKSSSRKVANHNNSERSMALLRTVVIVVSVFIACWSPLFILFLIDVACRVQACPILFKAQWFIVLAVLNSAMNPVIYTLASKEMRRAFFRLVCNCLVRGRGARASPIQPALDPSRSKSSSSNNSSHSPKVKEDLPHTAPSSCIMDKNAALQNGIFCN
# Hsp70 activator: transcriptional activators of Hsp70; HeLa Hsp70 promoter luciferase reporter, luminescence; scaled: vehicle 0, proteasome-inhibitor control 100%; activation, % at 10 µM; 0.04% of 200,000 active; AID 1203;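 active = activation above the mean across all tested compounds plus 3 SD, cutoff set per campaign, cut at about 5.5% in these data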;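 also: 100% = MG132 at 30 µM as the positive control and 0% = DMSO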
# HSF1 inhib: HSF1 inhibition; NIH3T3-HGL HSE-luciferase, MG132-induced, luminescence 8 h; active compounds read low; activity change, negative = inhibition, % at 7.5 µM (by protocol); 0.77% of 300,000 active; AID 2098;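 active = more than half of replicate wells show activity change below -50%, luminescence cut by over half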;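 also: luciferase reports HSF-1 transcriptional activity via heat shock element; 0% = median of DMSO wells and -100% = zero luminescence signal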
# HSF1 activator: increases HSF-1 driven luciferase reporter signal | NIH3T3-HGL HSF-1 luciferase reporter, MG132, 8 h; 100% = twice DMSO control signal | 1.7% of 300,000 active | activation, % at 9 µM;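 active = mean replicate activation of at least 50% with a set share of replicates each reaching 50%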;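 also: 0% = median of the neutral control wells and 100% = twice that signal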
# S1P4 antagonist: antagonists of human S1P4 receptor | S1P4-expressing cells, antagonist mode, reporter read-out | inhibition, % at 4.98 µM | 0.26% of 220,000 active | AID 1510; in the data active = inhibition above about 29%;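 also: 0% = wells stimulated with agonist and 100% = vehicle wells without agonist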
# S1P4 agonist: agonists of human S1P4 receptor; activation, % at 4.98 µM; S1P4-expressing cell line, agonist reporter assay; AID 1509; 0.35% of 220,000 active; in the data active = activation above about 11%;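 also: 0% = DMSO vehicle and 100% = reference agonist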
# Numbers without * were called inactive; u = inconclusive; x = no result given. Most compounds without a hit are left out; they make up all but 2.9% or so of the library.
SMILES,S1P3 antagonist,Hsp70 activator,HSF1 inhib,HSF1 activator,S1P4 antagonist,S1P4 agonist
CCOc1ccc2nc(N3CCCCCC3)sc2c1,0,0,45,72*,-18,3
COc1cccc(O)c1CN1CCC(C(=O)Nc2ccc(Oc3cccnc3)cc2)CC1,x,x,-6,-8,x,x
S=c1[nH]nc(-c2ccc(Br)cc2)n1Cc1ccco1,13,0,-2,1,-13,-1
Cc1nn(C)c(NC(=O)c2ccc(Cl)cc2Cl)c1Br,x,x,-6,9,x,x
CC(=O)Nc1ccc(NC(=O)c2nc(S(=O)(=O)Cc3ccccc3)ncc2Cl)cc1,x,x,-94*,-94,x,x
c1ccc(CSc2nnc(-c3ccncc3)o2)cc1,-21,0,-20,-2,0,1
COc1ccc2cc(CN(Cc3ccco3)Cc3nnnn3C3CCCCC3)c(=O)[nH]c2c1,3,0,7,-6,-26,-1
C/C(=N\O)c1sc(-c2ccccc2)nc1C,13,1,41,72*,-17,2
COc1ccc(Cc2n[nH]c(=S)n(N)c2=O)cc1,10,0,-1,4,5,2
COc1ccc(-c2cc(-c3ccccc3O)[nH]n2)cc1,x,0,37,85*,8,2
COc1ccc(-c2nnc(SC(C)C(=O)NNC(=O)c3ccc(C)cc3)o2)cc1 (stereo not given),-11,0,-4,-2,-15,-1
c1ccc2cc(OCCCn3ccnc3)ccc2c1,x,x,1,17,x,x
CNC(=S)N(CCc1c(C)[nH]c2ccc(OC)cc12)Cc1cc(OC)c(OC)c(OC)c1,1,0,-2,16,4,0
COc1ccc(Cn2c(C3CC3)nc3ccc(NC(C)=O)cc3c2=O)cc1,31,0,29,51*,2,-5
COc1ccc(NC(=O)COc2ccccc2Cc2ccccc2)cc1S(N)(=O)=O,x,x,42,81*,x,x
Cc1cc(C)nc(SCc2nnc(SCC(=O)Nc3c(C)cccc3C)o2)n1,x,1,8,-8,-22,-1
COc1cc(C)nc(-n2nc(C)cc2OC)n1,4,0,-1,-6,-24,2
Cc1cccc(CS(=O)(=O)c2ncc(Cl)c(C(=O)Nc3nnc(C(C)C)s3)n2)c1,x,x,-73*,-78,x,x
CC(O)CNC12CC3CC(CC(C3)C1)C2 (stereo not given),-11,0,4,-2,9,3
Cc1cc(NC(=O)Cn2ccc([N+](=O)[O-])n2)no1,-29,0,-52*,-62,2,1
CCC(Sc1nc(C)cc(=O)[nH]1)C(=O)Nc1nnc(C)s1 (stereo not given),14,0,3,11,13,0
Cc1cc(NC2CCCC2)n2nc(C)c(-c3ccccc3)c2n1,x,x,9,52*,x,x
CC1CN(C(=O)CCC(=O)NCc2ccc(Cl)cc2)c2ccccc2O1 (stereo not given),x,x,3,-4,x,x
Brc1ccc(-c2nnc(-c3ccccc3)c(N3CCSCC3)n2)cc1,x,0,78,126*,-14,1
Cc1c(C#N)c(NC(=O)CCl)n(Cc2ccc(F)cc2)c1C,-28,0,-2,-12,-1,0
SMILES,S1P3 antagonist,Hsp70 activator,HSF1 inhib,HSF1 activator,S1P4 antagonist,S1P4 agonist
O=C(O)/C=C/c1ccc(Oc2ncccn2)cc1,x,x,1,0,x,x
CCOC(=O)C(C)(C)NS(=O)(=O)c1ccc(Cl)c([N+](=O)[O-])c1,-20,0,-5,-3,26,-3
Cc1ccc(C#N)c(SCc2nnc(-c3ccc(Cl)cc3)o2)n1,6,0,-84*,-86,-16,0
c1ccc(Oc2cccc(OCCn3cncn3)c2)cc1,5,0,-57*,-69,-5,-2
CC(C)n1c(/C=C/c2ccccc2)nc2ccccc21,-5,0,79,107*,-8,0
CCc1nnc(NC(=O)CN2CCN(Cc3ccc(C)cc3)CC2)s1,x,x,-36,-50,x,x
Cc1cc(C)c(C#N)c(SCc2nnc(-c3ccccc3)o2)n1,9,0,-85*,-88,-30,2
Cc1cccc(C)c1NC(=O)C(C)N1CCCC1 (stereo not given),x,x,21,75*,x,x
Cc1ccc(-c2[nH]ncc2C(=O)c2ccc(Br)cc2)c(O)c1,x,x,15,71*,x,x
O=[N+]([O-])c1cccnc1S(=O)(=O)c1ccccc1,x,x,40,u,x,x
Cn1cccc1/C=C1\CCC/C(=C\c2cccn2C)C1=O,x,0,45,74*,-17,1
O=c1[nH]c(COc2ccc(Cl)cc2Cl)nc2ccccc12,x,x,57,85*,x,x
CCOC(=O)CC(NC(=O)Cc1ccccc1)c1ccccc1Cl (stereo not given),0,0,1,-11,-6,1
Cc1ccc(S(=O)(=O)NC(=O)Nc2ccc(C)cn2)cc1,x,x,25,69*,x,x
O=C(c1cc(Br)c[nH]1)N1CCCCC1,x,x,1,-1,x,x
CC(C)c1nnc(NC(=O)c2nc(S(=O)(=O)Cc3ccc(F)cc3)ncc2Cl)s1,x,x,-84*,-87,x,x
O=C(Nc1ccc(NC(=O)c2ccc([N+](=O)[O-])o2)cc1Cl)c1ccco1,x,x,121,162*,x,x
Nc1c(C(=O)c2ccco2)oc2ccccc12,-13,0,-4,18,-9,-1
O=C(/C=C/c1ccco1)NC(=S)Nc1nc(-c2ccc3ccccc3c2)cs1,-12,0,94,136*,-23,-2
CCOc1cccc(/C=C/c2ccc3cccc(O)c3n2)c1OC,x,x,122,143*,x,x
CCCOC1CCCN(C(=O)c2cc(COc3ccc(-n4cncn4)cc3)on2)C1 (stereo not given),x,x,32,60*,x,x
COc1ccc(CCNc2cc(C)nc3c(-c4ccccc4)cnn23)cc1OC,-5,0,1,0,14,2
CSc1nnc(NC(=O)c2nc(S(=O)(=O)Cc3ccccc3F)ncc2Cl)s1,x,x,-22,-25,x,x
Cn1c(C(=O)O)c(CC(=O)Nc2ccc3c(c2)OCCO3)c2ccccc21,-36,0,-66*,-68,0,2
Cc1cc(C(=O)Nc2ccc3c(c2)CCC3)ccc1[N+](=O)[O-],x,x,28,55*,x,x
SMILES,S1P3 antagonist,Hsp70 activator,HSF1 inhib,HSF1 activator,S1P4 antagonist,S1P4 agonist
Cc1ccc(C(C(=O)NC2CCCC2)N2CCc3ccccc32)cc1 (stereo not given),x,0,25,58*,-2,3
Cc1cccc(C(=O)NC(=S)NCc2cccnc2)c1,1,0,-2,6,-11,0
O=c1c2ccccc2oc2cc(C#CC3(O)CCCCC3)ccc12,x,x,-81*,-84,x,x
COc1ccc(C(=O)c2c[nH]cc2-c2ccccc2)cc1,2,0,-57*,-69,-17,1
COC(=O)C1=C(C)N(Cc2ccc(C)cc2)C(=O)/C1=C\c1cc(OC)c(OC)c(OC)c1,-6,0,72,98*,-4,2
CC(=O)Nc1sc2c(c1C(N)=O)CCN(Cc1ccccc1)C2,7,x,3,12,-7,2
